Our source for the INHIBITION values is ChEMBL document CHEMBL4513216, “Probing the Open Global Health Chemical Diversity Library for Multistage-Active Starting Points for Next-Generation Antimalarials” (ACS Infect Dis, 2020).

Hit rate of the full screen: of about 69,000 compounds, about 8,600 (12%) showed an effect of 50% or more. The sample holds strong results, similar compounds and a random draw of the others, so the mix is not that of the screen.

The subject of this test is Plasmodium berghei. Nature of the test: Screen against P. berghei liver stage (PbLuc), transformed with Luciferase, at 10uM. It is filed as functional, HepG2. The following applies: tested at 10 uM.
With `Cc1cc(CN2C[C@H](OCC3CCOCC3)[C@H]3COC[C@H]32)oc1C`, the INHIBITION turned out to be 44.4%.
The figure for `c1cc(CN2CCCn3cnc(COCC4CC4)c3C2)co1` is 35.7%; for `CC(C)NC(=O)C1Cc2nc(-c3ccsc3)sc2N1CC1CC1` (stereo not given) it is 23.3%; for `Cc1cc(=O)n2nc(CNc3cc(Cl)ccc3C)nc2[nH]1` it is 39.2%.
As for `[O-][S+](CCN1CCc2[nH]nc(C(F)(F)F)c2C1)c1ccccc1` (stereo not given), the INHIBITION is 36.3%.
The figure for `c1ncn(CC2CN(CC3CCCCC3)CCO2)n1` (stereo not given) is 25.4%; for `CC(=O)NC(C)C(=O)Nc1ccc(OCc2cccc(F)c2)cc1C` (stereo not given) it is 26.5%; for `CCC(=O)Nc1cccc(OCC(=O)N(C)Cc2ccon2)c1` it is 20.2%.
As for `Cc1cc(C(=O)NCc2ccc(N3CCCC(C(N)=O)C3)cc2)on1` (stereo not given), the figure is 15.3%; as for `O=C(CN1CCc2sccc2C1)Nc1ccnc2ccnn12`, 82.2%.
As for `Cc1ccc(CN2C[C@H]3OC(=O)N(Cc4ccccn4)[C@H]3C2)o1`, the figure is 22.9%; as for `c1nc(N2CCOCC2)nc2c1COCC21CCN(CC2CC2)C1` (stereo not given), -7.59%.
Regarding `CN(C)C(=O)CN1C[C@H]2CC[C@@H](C1)N(Cc1cc(F)ccc1F)C2`, the INHIBITION amounted to 0.139%.
As for `CCC1CN(C)c2ccccc2CN1C(=O)c1c[nH]c(=O)cc1C` (stereo not given), the INHIBITION is listed as 28.7%.
Consider `CC(C)Nc1nc2c(c(NC3CC3)n1)CCN(C1CCOCC1)CC2`, for which the INHIBITION was determined as 23.1%.
As for `Cc1noc(C)c1C(=O)NCCN1CCOCC1`, the figure is -27.8%.
As for `Cc1ccc(Cn2cc(C)c(N)n2)cc1`, the INHIBITION came out at 8.53%.
The figure for `CCCC(NC(=O)c1ccccc1Br)c1nnn[nH]1` (stereo not given) is 43.1%.
As for `CCC(=O)N(C)C1CCN(Cc2ncc(C)c(OC)c2C)CC1`, the figure is 10.8%; as for `CC(C)CCn1nc(CNc2ccc(Br)cc2)nc1O`, 44.9%.
As for `CC(CNc1cncc(-n2cccn2)n1)N(C)c1ccccc1` (stereo not given), the figure is 10%; as for `c1csc(CN2CCCn3cnc(COCC4CC4)c3C2)c1`, -1.55%.
On to `Cc1nccn1CCC1CCCCN1Cc1ccc(O)cc1Cl` (stereo not given), for which the INHIBITION is recorded as 1.37%.
Take `O=C(c1cncs1)N1CCCC1c1ccn[nH]1` (stereo not given): the INHIBITION is -28.6%.
As for `O=C(CCc1cc2n(n1)CCCN(C(=O)[C@H]1CCCO1)C2)NC1CC1`, the figure is 33.4%; as for `COCCC(=O)NCC1COc2cc(OC)ccc2C1` (stereo not given), 72.7%.
The figure for `Cc1nccc(C(=O)N2CCCN(Cc3nccn3C(C)C)CC2)n1` is 29.3%; for `CC(=O)NCCC1CCCCN1C(=O)c1cccc(CCC(C)(C)O)c1` (stereo not given) it is 19.7%.
As for `Cc1ccc(NC2CCN(C(=O)c3ccnc(N(C)C)c3)CC2)nn1`, the figure is -115%.
Turning to `CC(NCCCN1CCCN(C)CC1)C(C)(C)C` (stereo not given), the INHIBITION was 26%.
The figure for `OCCN(Cc1ccccc1)Cc1nc(-c2ccc3c(c2)OCO3)no1` is 35.1%; for `c1ccc(-c2nc(CN3CCn4c(nnc4C4CC4)C3)co2)cc1` it is -40.2%.
As for `Cc1cc(C)c(CN2CCCC23Cc2ccccc2CNC3=O)c(C)c1` (stereo not given), the INHIBITION stood at 68.9%.
The figure for `Cc1ccc(CN2CCC[C@]3(C(=O)O)CN(c4ncccn4)C[C@@H]3C2)o1` is 15.9%.
As for `O=C(c1n[nH]cc1Cl)N1CCOCC1`, the figure is 39.1%.
For `CN(Cc1cccc(C(N)=O)c1)c1ncc(C#N)cc1Cl`, the INHIBITION came out at 61.1%.
Take `O=C(CCN1CCOC1=O)N(Cc1ccncc1)CC1CCCO1` (stereo not given): the INHIBITION is given as 15.7%.
As for `CCS(=O)(=O)N1CC[C@H]2OCC[C@@]2(c2nnc(C)o2)C1`, the figure is 34.6%.
The figure for `Cn1ncc2c1C(COCC1CC1)CN(Cc1ccco1)C2` (stereo not given) is 20.6%.
The figure for `CC(C)c1nnc2n1CCN(C(=O)c1ccc(N(C)C)nn1)C2` is 4.71%; for `OC(COCc1cccs1)Cn1cc(Br)cn1` (stereo not given) it is -28.4%.
With `Cc1ccc(OCCC(=O)NC2CCc3nc(C)cn3C2)cc1` (stereo not given), the INHIBITION stood at 5.53%.
The figure for `CNC(=O)[C@@]12CCO[C@@H]1CCN(Cc1cccc(C)c1)C2` is 38.1%.
As for `COc1cc(N2CCCC(c3nccn3Cc3cccnc3)C2)ncn1` (stereo not given), the figure is 2.69%; as for `COc1cccc([C@H]2CN(C(=O)c3nnc4n3CCCC4)C[C@@H]2N)c1`, 58.1%; as for `CC(=O)c1ccc(N2CCC(CO)(CCOc3ccccc3)CC2)nc1`, 95.1%.
As for `O=C(NCCNS(=O)(=O)c1cccc(Cl)c1)C1CCCO1` (stereo not given), the figure is 38.9%; as for `CCN(c1ccc(C(=O)NCc2cc[nH]n2)cc1)C(C)C`, 82.6%.
Take `Cc1cccc(C(=O)Nc2cccc3c2CCCC3)n1`: the INHIBITION was found to be -45.5%.
The figure for `O=C([C@H]1COC[C@H]2CN(C3CCCCC3)C[C@H]21)N1CCOCC1` is 31.2%; for `Cc1cnccc1CN1CC[C@@](C)(O)[C@H](Oc2ccccc2)C1` it is 39.2%.
On to `COCCC(=O)N1CCCC(CCC(=O)NCc2cccc(OC)c2)C1` (stereo not given), for which the INHIBITION turned out to be 9.52%.
The figure for `O=C(c1cc(-n2cccn2)ccn1)N1CCOc2ccncc21` is 52.9%; for `Fc1ccc(OCc2noc(CN3CCc4cncnc4C3)n2)cc1` it is 50.4%.
As for `COCc1nn(C(C)C)c2c1CCN(Cc1ccc(C)s1)C2`, the INHIBITION was -6.53%.
